LGR2 inh: inhibitors of bursicon-induced Drosophila LGR2 receptor cAMP signaling; actives 0.35% (n = 380,000); inhibition, % at 9.99 µM; HEK293 LGR2, CRE-luciferase, bursicon-stimulated, 4 h; AID 720647;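 active = drop in luminescence signal, shown as inhibition above about 50% in the replicate tests, limit read from the data, passing the limit was not always enough; inconclusive = probably only some replicates passing the limit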;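 also: agonist challenge used bursicon conditioned medium at about half maximal strength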
TWEAK Fn14 block: blocks TWEAK-Fn14 interaction in a reporter cell assay; TWEAK-stimulated Fn14 reporter cells, luciferase luminescence, 8 h; inhibition, % at 10 µM; actives 2% (n = 360,000); AID 1159606; in the data active = inhibition above about 50%
TROY signal inh: TROY signaling inhibition; Q293 LMP1-TROYcd NF-kB luciferase reporter, 4 h; inhibition, % at 10 µM; actives 0.98% (n = 360,000); AID 1347056;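 active = compounds whose plate-normalised and pattern-corrected inhibition of the luciferase reporter signal at the single screening dose is 50% or more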
PAX8 inh HTS: PAX8 transcriptional activity inhibition; RMG-I TPO-luciferase reporter, SteadyGlo, 24 h; actives 1.2% (n = 360,000); inhibition, % at 12.6 µM;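 active = mean replicate inhibition at least 60% with every replicate also reaching 60%; inconclusive = only one of the two criteria is met; inactive = mean below 60% and not all replicates reaching 60%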;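 also: luciferase light reporting Pax8 driven TPO promoter activity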
EWS-Fli block: inhibitors of EWS/Fli oncoprotein transcriptional activity; A673 NR0B1-luciferase reporter, viability-normalised; inhibition, % at 12.6 µM; actives 0.67% (n = 350,000); AID 651661;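 active = mean inhibition of at least 50% after viability correction, with every replicate also passing that limit; inconclusive = mean reaches 50% but only one of two replicates passes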;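 also: firefly luciferase signal divided by Alamar Blue viability fluorescence both relative to DMSO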
Of the large screens only hits and unclear results are named; the others gave an inactive call; ! = not active in a repeat. The list is not random: actives were taken first. Their share in the collection is about 2.8%.

C=C1C(=O)O[C@H]2[C@@H]1CC/C(CO)=C\CC[C@@]1(C)O[C@@H]21	PAX8 inh HTS 83.1 (no result: LGR2 inh, TWEAK Fn14 block, TROY signal inh)
O=C(c1ccc(F)cc1)N1C[C@@H]2N[C@H](C1)C2c1ccc(-c2ccc(F)cc2)cc1 (stereo not given in full)	PAX8 inh HTS 84! (no result: TWEAK Fn14 block, TROY signal inh)
CC=Cc1ccc2n(c1=O)C[C@@H]1[C@@H](CO)[C@H](C(=O)Nc3nccs3)N(Cc3ccccc3F)[C@H]21 (mixture of isomers)	none (no result: TWEAK Fn14 block, TROY signal inh)
Cc1ccc(-c2ccc3c(c2)O[C@@H](CN(C)Cc2ccccn2)[C@H](C)CN([C@@H](C)CO)S3(=O)=O)cc1	none (no result: TWEAK Fn14 block, TROY signal inh, PAX8 inh HTS)
O=C(Cc1ccccn1)NCC[C@H]1CC[C@@H](NC(=O)Nc2ccccc2)[C@H](CO)O1	none (no result: TWEAK Fn14 block, TROY signal inh)
CCCc1cn(CC[C@H]2CC[C@@H](NC(=O)C3CCC3)[C@@H](CO)O2)nn1	none (no result: TWEAK Fn14 block, TROY signal inh)
Cc1[nH]c2ccccc2c1/C=C/c1nc2ccccc2c(=O)n1CCO	TROY signal inh 55.3
O=C1C(=Cc2ccccc2Cl)CCc2ccccc21	TWEAK Fn14 block 58
O=C(C1CCCC1)N1CC2(C1)[C@@H](c1ccccc1)[C@@H](CO)N2Cc1ccccc1F	none (no result: TWEAK Fn14 block, TROY signal inh)
O=C(Nc1nc2ccccc2s1)c1ccc2sc([C@H]3C[C@H](O)[C@@H](CO)O3)nc2c1	LGR2 inh 98.4, TWEAK Fn14 block 64.1
COc1c(Cl)cnn(-c2ccccc2)c1=O	none (no result: EWS-Fli block)
O=C(NCc1ccncc1)c1cccc(S(=O)(=O)NCc2ccccc2)c1	none
COc1ccccc1-c1ccc2c(c1)O[C@@H](CN(C)S(=O)(=O)c1ccc(F)cc1)[C@@H](C)CN([C@@H](C)CO)S2(=O)=O	none (no result: TWEAK Fn14 block, TROY signal inh)
COc1ccc(NC(=O)Nc2nnc(CC(=O)Nc3ccccc3)s2)cc1	none
O=C(CCNC(=O)C1CCN(S(=O)(=O)c2ccccc2)CC1)NCc1ccccn1	none (no result: EWS-Fli block)
O=C(C[C@H]1CC[C@H]2[C@@H](COC[C@H](O)CN2C(=O)c2ccccc2F)O1)N1CCOCC1	none (no result: TWEAK Fn14 block, TROY signal inh)
CCC(=O)N1CCC2(CC1)CN(Cc1cc(F)ccc1F)[C@H](CO)c1c2c2ccc(OC)cc2n1C	none (no result: TWEAK Fn14 block, TROY signal inh, PAX8 inh HTS)
COc1cc(/C=C/c2cc[n+](C)cc2)ccc1OCC(=O)Nc1ccc(Cl)c(Cl)c1	PAX8 inh HTS 110
CCc1nc(NCC2CCCO2)c2oc3ccccc3c2n1 (stereo not given)	TWEAK Fn14 block 87 (no result: LGR2 inh, TROY signal inh, PAX8 inh HTS, EWS-Fli block)
COc1ccc(C2=NO[C@@H]3C(=O)N(c4ccc5c(c4)OCCO5)C(=O)[C@H]23)cc1OC	TWEAK Fn14 block 81, TROY signal inh 69 (no result: LGR2 inh, PAX8 inh HTS, EWS-Fli block)
C[C@@H]1CN([C@@H](C)CO)S(=O)(=O)c2ccc(C#CCN(C)C)cc2O[C@H]1CN(C)Cc1ccccc1	none (no result: TWEAK Fn14 block, TROY signal inh)
O=C(O)c1ccc(S(=O)(=O)NN=Cc2c[nH]c3ccccc23)cc1	none
S=C(NCC1CCCO1)N1CCN(c2nc(-c3ccc(Cl)cc3)cs2)CC1 (stereo not given)	TWEAK Fn14 block 63.9
O=C(c1[nH]ncc1-c1ccccc1)C1CO1 (stereo not given)	none (no result: LGR2 inh)
Cc1occc(=O)c1OC(=O)Nc1ccc(Cl)c(Cl)c1	TWEAK Fn14 block 59.0 (no result: PAX8 inh HTS)
CCn1c(/C=C/c2ccccc2C)nc2ccccc2c1=O	none
C[C@H]1CN([C@@H](C)CO)C(=O)c2cc(C#CC3CC3)cnc2O[C@@H]1CN(C)C(=O)C1CCCCC1	none (no result: TWEAK Fn14 block, TROY signal inh, PAX8 inh HTS)
O=C(C[C@@H]1CC[C@H](NC(=O)C2CCOCC2)[C@H](CO)O1)NCc1ccncc1	none (no result: TWEAK Fn14 block, TROY signal inh, PAX8 inh HTS)
CCCC(=O)Nc1ccc2c(c1)C(=O)N(C)C[C@H](OC)[C@@H](C)CN(CC1CCOCC1)[C@H](C)CO2	none (no result: TWEAK Fn14 block, TROY signal inh, PAX8 inh HTS)
C=CC[C@H](CC(=O)N(CCO)Cc1ccccc1)C(=O)N[C@@H](COC(=O)[C@@H](CC=C)Cc1ccc(F)cc1)Cc1c[nH]c2ccccc12	TWEAK Fn14 block 70, PAX8 inh HTS 69
O=C(c1ccc2oc(CCc3ccccc3)nc2c1)N1CCC(O)CC1	TROY signal inh 58
C[C@@H]1CN([C@@H](C)CO)C(=O)c2cc(NS(=O)(=O)c3ccc(F)cc3)ccc2O[C@@H](C)CCCCO[C@H]1CN(C)CC1CCCCC1	none (no result: TWEAK Fn14 block, TROY signal inh)
CC(C)CC#Cc1ccc([C@H]2[C@@H](CO)N3CCCCN(S(=O)(=O)Cc4ccccc4)C[C@H]23)cc1	none (no result: TWEAK Fn14 block, TROY signal inh)
C[C@@H]1CN([C@H](C)CO)C(=O)c2cc(NC(=O)Nc3ccc(C(F)(F)F)cc3)ccc2O[C@@H](C)CCCCO[C@@H]1CN(C)C(=O)Cc1ccccc1	PAX8 inh HTS 71.9 (no result: TWEAK Fn14 block, TROY signal inh)
CCCNC(=O)c1cc2c(c(-c3cccc(-c4cc5ccccc5o4)c3)n1)[C@@H](CCO)N(C(=O)NC(C)C)C2	none
Cc1cc2nc(Sc3c([N+](=O)[O-])nc(C)n3Cc3ccccc3)[nH]c2cc1C	TWEAK Fn14 block 84
COc1ccc(NC(=O)N[C@H]2CC[C@@H](CCNC(=O)CN3CCOCC3)O[C@H]2CO)cc1	none (no result: TWEAK Fn14 block, TROY signal inh)
Cn1nnnc1Sc1ncnc2scc(-c3ccc[nH]3)c12	TWEAK Fn14 block 70, PAX8 inh HTS 99
C[C@@H]1CCCCO[C@@H](CN(C)Cc2ccc(C(F)(F)F)cc2)[C@H](C)CN([C@H](C)CO)C(=O)c2cc(NC(=O)c3ccccc3)ccc2O1	PAX8 inh HTS 91 (no result: TWEAK Fn14 block, TROY signal inh)
CCCC#Cc1ccc([C@@H]2[C@@H](CO)N3CCCCN(S(=O)(=O)Cc4ccccc4)C[C@@H]23)cc1	none (no result: TWEAK Fn14 block, TROY signal inh)
COc1ccc(CCNC(=O)/C=C/c2ccc3ccccc3n2)cc1OC	PAX8 inh HTS 77
CCOC(=O)c1ccc(-n2c(CN3CCC(O)CC3)nc3ccc([N+](=O)[O-])cc3c2=O)cc1	TROY signal inh 53.1
O=C(Cc1ccccn1)NCC[C@@H]1CC[C@H](NC(=O)Nc2ccc(Cl)cc2)[C@H](CO)O1	none (no result: TWEAK Fn14 block, TROY signal inh, PAX8 inh HTS, EWS-Fli block)
COc1ccc(S(=O)(=O)N2CCCCC2)cc1NC(=O)Cc1c[nH]c2ccccc12	none (no result: EWS-Fli block)
COc1ccccc1CNC(=O)c1ccc2nc3[nH]c4ccccc4c3nc2c1	PAX8 inh HTS 161.8
CC(=O)c1ccc(NC(=O)c2ccc([N+](=O)[O-])o2)cc1	none
O=S(=O)(c1ccc(Cl)c(NC(=S)Nc2cccc(O)c2)c1)N1CCOCC1	none
O=S(=O)(Nc1ccc(Cl)cc1NS(=O)(=O)c1ccccc1)c1ccccc1	TROY signal inh 50.6
CC(=O)Nc1cccc2c1C(=O)N(c1cccc(OC(C)=O)c1)C2=O	none
O=C(CN1C(=O)c2ccccc2S1(=O)=O)c1ccc(Cl)cc1Cl	LGR2 inh 103, TWEAK Fn14 block 105, TROY signal inh 87, PAX8 inh HTS 112 (no result: EWS-Fli block)
COC(=O)C(CC#Cc1ccc2c(c1)[C@]1(C(=O)N2)[C@H](C(=O)N2CCN(c3ncccn3)CC2)[C@H]2C(=O)O[C@H](c3ccccc3)[C@H](c3ccccc3)N2[C@@H]1c1ccc(OCCO)cc1)C(=O)OC	EWS-Fli block inconclusive (no result: LGR2 inh, TWEAK Fn14 block, TROY signal inh)
C[C@@H]1CN([C@@H](C)CO)C(=O)c2cc(NC(=O)C3CCCCC3)ccc2O[C@@H](C)CCCCO[C@@H]1CN(C)S(=O)(=O)c1cccs1	none (no result: TWEAK Fn14 block, TROY signal inh, PAX8 inh HTS)
Cc1cc(C)nc(N/N=C/c2cccc3ccccc23)n1	PAX8 inh HTS 82.2
